Records with an inconclusive call do not appear. Calls of active or inactive are those of the source. Calls follow the shape of the dose curve; as a rule, active = well fitted inhibition curve with a large enough effect; inconclusive = small, poorly fitted or top-dose-only effect; inactive = flat fitted curve, though single readings scatter.
Experiments:
CRL-7250 [1] = experiment: Cytotoxic Profiling of Annotated Libraries Using Quantitative High-Throughput Screening (AID 1296008); details: Five cell lines viability, CellTiter-Glo ATP luminescence, 48-72 h; max response: hits give low values; also: potency is read from the fitted curve at half-maximal effect; as to max response: % is scaled to controls: 0 for no effect and ±100 for the full control effect
Method in brief: (§1)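 Cells exposed to compounds for 48 or 72 hr at 37 degrees Celsius. Viability read as ATP-coupled luminescence with CellTiter-Glo after 10 min at room temperature.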

HEK293 = experiment: as above; details: Five cell lines viability, CellTiter-Glo ATP luminescence, 48-72 h; max response: hits give low values
Method in brief: as §1

HaCat [2] = experiment: as above; details: Five cell lines viability, CellTiter-Glo ATP luminescence, 48-72 h; max response: hits give low values
Method in brief: as §1

KB-3-1 = experiment: as above; details: Five cell lines viability, CellTiter-Glo ATP luminescence, 48-72 h; max response: hits give low values
Method in brief: as §1

NIH3T3 = experiment: as above; details: Five cell lines viability, CellTiter-Glo ATP luminescence, 48-72 h; max response: hits give low values
Method in brief: as §1

CRL-7250 [3] = experiment: qHTS assay to identify novel small-molecules to repurpose for Merkel cell carcinoma treatment (AID 1296009); details: MCC and control cell lines, CellTiter-Glo viability, 72 h; at 44.8 µM (top of the series) unless noted
Method in brief: (§2)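 CellTiter-Glo luminescence after 72 hr compound exposure at 37 degree celsius gave cell viability. Libraries NPC and MIPE were run as 8- and 11-point dose responses; RLUs normalized to DMSO (negative) and no-cell (cytotoxicity) controls.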

HACAT [4] = experiment: as above; details: MCC and control cell lines, CellTiter-Glo viability, 72 h; at 44.8 µM (top of the series) unless noted
Method in brief: as §2
Also: nearly all actives have a fitted effect of over 60% in size.

CO[C@@H]1[C@H](O)[C@@H](O[C@@H]2C[C@H]3CC[C@@H]4C(CC[C@]5(C)[C@@H](C6=CC(=O)OC6)CC[C@]45O)[C@@]3(C)[C@H](O)C2)O[C@H](C)[C@@H]1O[C@@H]1O[C@H](CO)[C@@H](O)[C@H](O)[C@H]1O (stereo partly specified)
inactive: outcome (NIH3T3)
active: Potency (CRL-7250 [1]) 0.109 µM | Potency (HEK293) 0.343 µM | Potency (HaCat [2]) 0.769 µM | Potency (KB-3-1) 0.432 µM

CCN1CC2(COC)C3[C@@H](OC)C4C1C3(C1C[C@]3(O)[C@H](OC(=O)c5ccccc5)C1[C@]4(OC(C)=O)[C@@H](O)[C@@H]3OC)[C@H](OC)C[C@H]2O (stereo partly specified)
inactive: max response (CRL-7250 [1]) -8.46% | max response (HEK293) -1.66% | max response (HaCat [2]) 3.92% | outcome (KB-3-1) | outcome (NIH3T3)

Oc1ccc2c3c1O[C@H]1[C@H](N(CCCl)CCCl)CC[C@@]4(O)[C@@H](C2)N(CC2CC2)CC[C@]314
inactive: max response (CRL-7250 [1]) -3.35% | max response (HEK293) 0.595% | max response (HaCat [2]) -4.26% | outcome (KB-3-1) | outcome (NIH3T3)

CC(=O)OC1CC(O)C(C)(C)C2CC(OC(C)=O)C3(C)C(CCC4(C)C(c5ccoc5)C(=O)C5OC543)C12C (stereo unspecified)
inactive: max response (CRL-7250 [1]) -0.447% | max response (HEK293) -14.4% | max response (HaCat [2]) -11.6% | max response (KB-3-1) 4.61% | outcome (NIH3T3)

O=C1C[C@@H]2OCC=C3CN4CC[C@]56c7ccccc7N1[C@H]5[C@H]2[C@H]3C[C@H]46
inactive: outcome (CRL-7250 [1]) | max response (HEK293) -6.49% | outcome (HaCat [2]) | max response (KB-3-1) -9.91% | outcome (KB-3-1) | max response (NIH3T3) 3.86% | outcome (CRL-7250 [3]) | outcome (HACAT [4])

CC(=O)OC12C(O)C(C)C3(O)C4C=C(C)C(=O)C4CC(CO)=CC3C1C2(C)C (stereo unspecified)
inactive: max response (CRL-7250 [1]) 1.13% | max response (HEK293) -4.3% | max response (HaCat [2]) -13.8% | outcome (KB-3-1) | outcome (NIH3T3)

C[C@H]1O[C@@H](O[C@H]2C[C@@H](O)[C@]3(CO)C4C(CC[C@]3(O)C2)[C@@]2(O)CC[C@H](C3=CC(=O)OC3)[C@@]2(C)C[C@H]4O)[C@@H](O)[C@@H](O)[C@H]1O (stereo partly specified)
inactive: outcome (NIH3T3)
active: Potency (CRL-7250 [1]) 0.122 µM | Potency (HEK293) 0.343 µM | Potency (HaCat [2]) 0.968 µM | Potency (KB-3-1) 0.432 µM

COC(=O)C1(C)CCC(=O)C2(C)c3c(O)cc(C(C)C)cc3C(O)C(OC(C)=O)C12 (stereo unspecified)
inactive: max response (CRL-7250 [1]) -1.03% | max response (HEK293) -0.554% | max response (HaCat [2]) -0.878% | max response (KB-3-1) 0.842% | outcome (NIH3T3)

CN1CCC[C@@H]1Cc1c[nH]c2ccc(Nc3ncccc3[N+](=O)[O-])cc12
inactive: outcome (CRL-7250 [1]) | max response (HEK293) -20.4% | max response (HaCat [2]) -5.05% | max response (KB-3-1) -5.99% | outcome (NIH3T3) | outcome (CRL-7250 [3])

CN1[C@@H]2CC[C@H]1CC(OC(=O)C1C=Nc3ccccc31)C2 (stereo partly specified)
inactive: max response (CRL-7250 [1]) 0.829% | max response (HEK293) -5.26% | max response (HaCat [2]) 2.07% | max response (KB-3-1) 7.85% | outcome (NIH3T3)

CCC1NC(=O)C2C(Cl)C(Cl)CN2C(=O)C(C(C)O)NC(=O)CC(c2ccccc2)NC(=O)C(CO)NC1=O (stereo unspecified)
inactive: max response (CRL-7250 [1]) 3.8% | max response (HEK293) -1.23% | max response (HaCat [2]) 4.16% | outcome (KB-3-1) | outcome (NIH3T3)

Cc1cn(C[C@H](N)C(=O)O)c(=O)n(Cc2cc(-c3ccccc3)sc2C(=O)O)c1=O
inactive: max response (CRL-7250 [1]) -1.8% | max response (HEK293) -3.99% | max response (HaCat [2]) -2.49% | outcome (KB-3-1) | outcome (NIH3T3)

C[C@]12CC[C@@H](O)C[C@H]1CC[C@@H]1[C@@H]2CC[C@]2(C)C(=O)CC[C@@H]12
inactive: max response (CRL-7250 [1]) -3.83% | max response (HEK293) -17.8% | max response (HaCat [2]) -0.89% | outcome (KB-3-1) | outcome (NIH3T3)

CN(C(=O)Cc1ccccc1)C(CN1CCCC1)c1ccccc1 (stereo unspecified)
inactive: max response (CRL-7250 [1]) 0.97% | max response (HEK293) 0.503% | max response (HaCat [2]) 2.22% | max response (KB-3-1) -9.97% | outcome (NIH3T3)

COC1C(O)C(C)OC(OC2C(CO)O[C@@H](O[C@@H]3CC4CCC5C(CC[C@]6(C)[C@@H](C7=CC(=O)OC7)CC[C@]56O)[C@@]4(C)[C@H](O)C3)C(O)C2O)C1O (stereo partly specified)
inactive: outcome (NIH3T3)
active: Potency (CRL-7250 [1]) 0.485 µM | Potency (HEK293) 0.432 µM | Potency (HaCat [2]) 3.43 µM | Potency (KB-3-1) 0.862 µM

OC1(c2ccc(Cl)cc2)c2ccccc2C2=NCCN21 (stereo unspecified)
inactive: outcome (CRL-7250 [1]) | max response (HEK293) -19.8% | max response (HaCat [2]) 0.153% | max response (KB-3-1) 7.32% | outcome (NIH3T3) | outcome (CRL-7250 [3])

COC1CC(O[C@H]2CC[C@]3(C=O)C4CC[C@]5(C)[C@@H](C6=CC(=O)OC6)CC[C@]5(O)[C@@H]4CC[C@]3(O)C2)OC(C)C1O[C@@H]1O[C@H](CO)[C@@H](O)[C@H](O)[C@H]1O (stereo partly specified)
inactive: outcome (NIH3T3)
active: Potency (CRL-7250 [1]) 0.0968 µM | Potency (HEK293) 0.153 µM | Potency (HaCat [2]) 1.53 µM | Potency (KB-3-1) 0.273 µM

C1=C2CCCN[C@H]2[C@@H]2C[C@H]1[C@H]1CCCCN1C2
inactive: outcome (CRL-7250 [1]) | max response (HEK293) -4.85% | max response (HaCat [2]) -5.08% | outcome (KB-3-1) | outcome (NIH3T3) | outcome (CRL-7250 [3])

CC(C)(O)[C@H]1O[C@H]2CC[C@@]3(C)[C@@](O)(CC[C@H]4Cc5c([nH]c6ccccc56)[C@@]43C)C2=CC1=O
inactive: max response (CRL-7250 [1]) -14.1% | max response (HEK293) 2.88% | max response (HaCat [2]) 0.588% | max response (KB-3-1) 9.13% | outcome (NIH3T3)

COC1C(O)C(OC2CCC3(C=O)C(CCC4C3CCC3(C)C(C5=CC(=O)OC5)CCC43O)C2)OC(C)C1OC1OC(CO)C(O)C(O)C1O (stereo unspecified)
active: Potency (CRL-7250 [1]) 0.172 µM | Potency (HEK293) 0.243 µM | Potency (HaCat [2]) 1.72 µM | Potency (KB-3-1) 0.485 µM
inactive: outcome (NIH3T3)

COC1CC(OC2CCC3(C)C(CCC4C3CCC3(C)C(C5=CC(=O)OC5)C(OC(C)=O)CC43O)C2)OC(C)C1OC1OC(CO)C(O)C(O)C1O (stereo unspecified)
inactive: outcome (NIH3T3)
active: Potency (CRL-7250 [1]) 0.544 µM | Potency (HEK293) 1.22 µM | Potency (HaCat [2]) 2.43 µM | Potency (KB-3-1) 1.09 µM
